Several values for one entry are separate records, joined by “and”; a condition that tells them apart may be missing. Identical values can stand only once. The whole screen tested about 16,000 compounds, of which about 120 (0.75%) were called active. Roughly 4% stayed inconclusive and do not appear here. The call rests on the fitted dose curve; in most records, active means well fitted inhibition curve with a large enough effect; inconclusive means small, poorly fitted or top-dose-only effect; inactive means no such curve, though single readings can be large or run the other way. The entries come from a sample that favours actives as a whole. Where a structure was tested more than once in an assay, its records may differ in their call. *1 amine or outer side, *2 acyl side, *3 side chain or, on linkers, in order; H or OH if unused. Where a SMILES comes first, the peptide text is derived from it. Bridges are numbered along the chain shown (N, C = ends). [ ]: non-standard residue; d: D form. The star is where a group is joined. X6 = NC1=N[C@@H](O)C[C@H]([C@H](N[*:1])C(=O)[*:2])N1; ΔAla(3-NHCONH2) = NC(=O)NC=C(N)C(=O)O; β3hOrn = NCCC[C@H](N)CC(=O)*; Dap = NC[C@H](N)C(=O)O
Target: Rap guanine nucleotide exchange factor 3 (Homo sapiens) (UniProt O95398)
Sequence (O95398 whole entry, looked up): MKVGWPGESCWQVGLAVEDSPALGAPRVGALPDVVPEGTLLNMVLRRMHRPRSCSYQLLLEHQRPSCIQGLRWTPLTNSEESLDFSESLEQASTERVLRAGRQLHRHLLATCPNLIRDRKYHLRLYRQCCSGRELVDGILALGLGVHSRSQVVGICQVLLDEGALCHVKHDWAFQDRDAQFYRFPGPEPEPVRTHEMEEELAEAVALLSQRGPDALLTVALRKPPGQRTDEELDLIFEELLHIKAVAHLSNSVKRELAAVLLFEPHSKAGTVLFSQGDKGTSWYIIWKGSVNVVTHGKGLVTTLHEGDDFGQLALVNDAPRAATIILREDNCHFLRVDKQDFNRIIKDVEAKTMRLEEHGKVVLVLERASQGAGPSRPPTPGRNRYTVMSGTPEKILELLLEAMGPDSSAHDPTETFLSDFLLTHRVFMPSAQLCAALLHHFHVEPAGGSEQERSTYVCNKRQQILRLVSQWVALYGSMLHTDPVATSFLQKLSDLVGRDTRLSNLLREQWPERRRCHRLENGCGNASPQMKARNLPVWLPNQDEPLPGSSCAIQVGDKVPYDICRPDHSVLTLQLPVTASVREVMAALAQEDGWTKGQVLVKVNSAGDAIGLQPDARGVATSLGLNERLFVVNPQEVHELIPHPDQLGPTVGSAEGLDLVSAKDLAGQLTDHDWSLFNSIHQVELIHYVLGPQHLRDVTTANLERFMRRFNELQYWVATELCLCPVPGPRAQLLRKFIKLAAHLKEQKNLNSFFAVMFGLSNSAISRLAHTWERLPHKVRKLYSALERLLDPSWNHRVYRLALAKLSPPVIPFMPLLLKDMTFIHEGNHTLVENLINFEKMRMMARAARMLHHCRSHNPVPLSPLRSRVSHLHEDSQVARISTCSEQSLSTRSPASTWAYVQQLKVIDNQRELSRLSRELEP
Assay: Validation qHTS for antagonist of cAMP-regulated guanine nucleotide exchange factor 3 (EPAC1); further: nearly all actives have a fitted effect of over 75% in size
Conditions: EPAC1 Rap1B-BODIPY-GDP exchange, fluorescence; series mostly up to 150 µM; activity change, negative = inhibition: at the top concentration
Excerpt: Assay Provider (PI): Xiaodong Cheng Ph.D.
The University of Texas Medical Branch, […], TX
In multi-cellular eukaryotic organisms, the effects of cAMP are transduced by two ubiquitously-expressed intracellular cAMP receptors, the classic protein kinase A/cAMP-dependent protein kinase (PKA/cAPK) and the more recently discovered exchange protein directly activated by cAMP/cAMP-regulated guanine nucleotide exchange factor (EPAC/cAMP-GEF). Both PKA and EPAC are ubiquitously expressed in all tissues, and an increase in intracellular cAMP levels will lead to the activation of both PKA and EPAC. Therefore, careful dissections of the individual role and relative contribution of EPAC and PKA within the overall cAMP signaling in various model systems are critical for further elucidating the mechanism of cAMP signaling. To date no EPAC-specific antagonists and agonist, as well as isoform-specific agonists have been reported, and developing EPAC-specific pharmacological probes to determine the physiological functions that EPAC play in the overall cAMP-mediated signaling remains a major challenge within the research field. Furthermore, identified regulators of EPAC may lead to new mechanism-based therapeutic strategies specifically targeting the EPAC / cAMP-signaling components as EPAC has been implicated to play important roles in major human pathological conditions such as diabetes, heart disease, and cancer.
This qHTS will be used to screen the Molecular Libraries Small Molecule Repository (MLSMR) as a concentration-titration series using the NCGC unique quantitative screening (qHTS) platform to find activators for EPAC1. In addition, this assay will also be used as a counterscreen for the EPAC2 qHTS. This fluorescent based assay is developed and validated for EPAC1 that measures exchange using EPAC effector Rap1 complex with BODIPY-GDP, a GDP analog with a tethered fluorophores. Activators are identified by monitoring the change in fluorescence signal as the exchanged free BODIPY-GDP has a reduced fluorescence compared to Rap1-bound BODIPY-GDP. Increase in signal (activation) is the desired outcome for the EPAC1 agonist while no activity in this assay is desired for the EPAC2 agonist counterscreen.
[1] de Rooij, J., Zwartkruis, F. J., Verheijen, M. H., Cool, R. H., Nijman, S. M., Wittinghofer, A., and Bos, J.L. (1998) Nature 396, 474-477.
Briefly, three uL of reagents (100 nM EPAC1, 250 nM RAP1B-BODIPY-GDP, 50 uM GDP) were dispensed into a 1536-well Greiner black solid-bottom medium binding assay plate. Controls and test compounds (23 nL) were transferred to the plate via a Kalypsys pin tool equipped with a 1536-pin array. The plates were centrifuged at 1,000 rpm for 15 seconds followed by 5 minute incubation at room temperature. The assay plates were read at 5 minute intervals for 30 minutes in the ViewLux plate reader using 480nm excitation and 540nm emission filters. The results were normalized to the […] positive control ATA and DMSO.
Potency means the concentration at half of the fitted maximal effect.

| Compound | activity change, negative = inhibition | Potency |
| --- | --- | --- |
| COc1cc(C)c(CN2C[C@H](Sc3ccccn3)C[C@H]2C(=O)N(C)C)cc1C | -9.09% (inactive) |  |
| N#Cc1cccc(NC(=O)N2CCC3(CC2)CCN(C(=O)c2cnccn2)CC3)c1 | 12.3% (inactive) |  |
| CCN(CC)CCOC[C@H]1O[C@@H](O)[C@H](OCCN(CC)CC)[C@@H](O)[C@@H]1O | 17.7% (inactive) |  |
| COc1c2ccccc2nc2occc12 | 7.29% (inactive) |  |
| CC1COC2=C1C(=O)C(=O)c1c2ccc2c1CCCC2(C)C (centres undefined) | -18.5% (inactive) |  |
| O=C(Oc1cc(OC(=O)c2ccccc2)c2c(c1)OC(c1ccc(OC(=O)c3ccccc3)c(OC(=O)c3ccccc3)c1)[C@@H](OC(=O)c1ccccc1)C2)c1ccccc1 (some centres undefined) | 5.96% (inactive) |  |
| Cc1ncc2c(c1CNC(=O)c1ccc3c(c1)OCO3)CCN(C(=O)c1scc3c1CCCC3)C2 | 15.5% (inactive) |  |
| Nc1nc2c(nc(Sc3ccc(Cl)cc3)n2C2OC(CO)C(O)C2O)c(=O)[nH]1 (centres undefined) | 19.8% (inactive) |  |
| O=C1c2c(O)cccc2[C@@H]([C@@H]2O[C@H](CO)[C@@H](O)[C@H](O)[C@H]2O)c2cc(CO)cc(O)c21 | 4% (inactive) |  |
| N#CC[C@H](Cc1ccccc1)N1CCN(Cc2ccccc2)CCC1=O | 9.25% (inactive) |  |
| O=C1C=CC2=C3c4cc(O)c(O)cc4C[C@]3(O)COC2=C1 | -29.8% (inactive) |  |
| CCOC(=O)[C@@H](C)N(C(=O)OC(C)(C)C)S(=O)(=O)N(Cc1ccccc1)[C@@H](C(=O)OC)C(C)C |  | inactive |
| NCCC[C@H](N)CC(=O)N[C@H]1CNC(=O)[C@H]([C@H]2C[C@H](O)N=C(N)N2)NC(=O)C(=CNC(N)=O)NC(=O)[C@H](CO)NC(=O)[C@H](CO)NC1=O (β3hOrn-[Dap]SS[ΔAla(3-NHCONH2)][X6]; lactam 1-C) | 23.2% [at 39.6 µM] (inactive) |  |
| OC1(c2cccnc2)CCN(Cc2ccc3c(c2)CN(Cc2cc4ccccc4s2)CCO3)CC1 | -8.5% (inactive) |  |
| Cc1ccc2c(c1)C(=O)[C@@]1(O)CCN(c3ccccc3)C1=N2 | -6.6% (inactive) |  |
| O=C(c1cccc(F)c1)N1CCC2(CCCN(c3ccncc3)C2)CC1 | 6.3% (inactive) |  |
| COc1cc(CN2CCOc3ccc(CN4CCC(O)(c5cccnc5)CC4)cc3C2)cc(OC)c1 | 23% (inactive) |  |
| COc1cc(/C=C/C(=O)c2cccs2)cc(OC)c1OC | -2.5% (inactive) |  |
| CN1CCN(CCCN2c3ccccc3Sc3ccc(Cl)cc32)CC1 |  | inactive and 112 µM (active) |
| N#C/C(=C\c1ccc(O)c(O)c1)C(=O)Nc1ccccc1 |  | 79.4 µM (active) and inactive |
| CN(C)C(=O)c1ccc(-c2ccc3ncnc(NC4CC4)c3c2)cc1 | -5.36% (inactive) |  |
| CC(NNC(=O)c1ccccc1)c1ccccc1 (centres undefined) | 13.5% (inactive) |  |

| Compound | activity change, negative = inhibition | Potency |
| --- | --- | --- |
| O.O.O.O.O.O.O.O=S(=O)([O-])[O-].[Co+2] |  | 100 µM (active) |
| O=C(Cn1cccn1)N1CCOc2c(cc(-c3ncc(C(F)(F)F)cc3Cl)cc2OCC2CCCO2)C1 (centres undefined) | 24.5% (inactive) |  |
| CCC(C(=O)NC(N)=O)c1ccccc1 (centres undefined) | 5.14% (inactive) |  |
| O=C1CCC(=O)N1CO | 7.5% (inactive) |  |
| CCCCCCCCCCCCC(C(=O)O)C(C)C(=O)O (centres undefined) | 1.9% (inactive) |  |
| C/C1=C2N=C(/C=C3N=C(/C(C)=C4\[N-]C(C(CC(N)=O)C4(C)CCC(=O)NCC(C)OP(=O)([O-])OC4C(CO)OC(n5cnc6cc(C)c(C)cc65)C4O)C4(C)N=C1C(CCC(N)=O)C4(C)CC(N)=O)C(CCC(N)=O)C\3(C)C)C(CCC(N)=O)C/2(C)CC(N)=O.[CH3-].[Co+3] (centres undefined) |  | 50.1 µM (active) |
| N#C/C(=C\c1ccc(O)c(O)c1)C(=O)OCCc1cccs1 |  | 39.8 µM (active) |
| COc1cccc(-c2nc(N3CCNCC3)c3ccccc3n2)c1 | 17.1% (inactive) |  |
| CC(=O)Oc1cc(OC(C)=O)c2c(c1)OC(c1ccc(OC(C)=O)c(OC(C)=O)c1)C(OC(C)=O)C2 (centres undefined) |  | inactive |
| N#C/C(=C\c1ccc(O)c(O)c1)C(=O)c1ccc(O)c(O)c1 | -6.35% [at 75.8 µM] (inactive) |  |
| CC(=O)OC1CCC2(C)C3=C(CCC2C1(C)C)[C@@]1(C)CCC(C(C)CCC=C(C)C)[C@@]1(C)CC3 (some centres undefined) | -0.323% (inactive) |  |
| Cc1c(C(=O)N(C)Cc2cccc3ncccc23)cnn1-c1nccc(-c2ccccc2F)n1 | 7.94% (inactive) |  |
| CCn1nc(C)cc1C(=O)N1CCC2(CC1)c1ccccc1[C@@H](NC(=O)c1cccnc1)[C@@H]2O | 13% (inactive) |  |
| C=C1c2cccc(O)c2C(O)=C2C(=O)[C@]3(O)C(O)=C(C(N)=O)C(=O)C(N(C)C)C3C(O)C12 (some centres undefined) | 9.9% (inactive) |  |
| C[C@@H]1NC(=O)OC1c1ccco1 (some centres undefined) | 10.5% (inactive) |  |
| O=c1c(O)cc(C2Oc3cc(O)cc(O)c3CC2O)cc2c(C3Oc4cc(O)cc(O)c4CC3O)cc(O)c(O)c12 (centres undefined) |  | 39.8 µM (active) |
| O=C(c1cnccn1)N1CCC2(CCCN(Cc3nccs3)C2)CC1 | 13.2% (inactive) |  |
| O=c1cc(-c2ccc(O)c(O)c2)oc2cccc(O)c12 | -20.1% (inactive) |  |
| Cc1ccc2c(/C=C/c3ccc(N(C)C)cc3)ccnc2c1C | 0.259% (inactive) |  |
| CC(C)(O)c1ccccc1CC[C@@H](SCC1(CC(=O)O)CC1)c1cccc(/C=C/c2ccc3ccc(Cl)cc3n2)c1 |  | 79.4 µM (active) |
| NC(C(=O)O)c1cc(O)c(Cl)c(O)c1 (centres undefined) |  | 56.2 µM (active) |
| COc1cc(OC)c(OC)cc1CN1CCC(n2cc(C(=O)N3CCCCC3)nn2)CC1 | 4.84% (inactive) |  |
